For some of these results: Entries with a potency or affinity are not part of this list.
Key:
Parameters in all cases: scale not given: direction of the effect not stated beside the values
[1] = biological target: Protein translocase subunit SecA (Escherichia coli (strain K12)) (UniProt P10408); assay: Assay to Identify E. coli SecA ATPase Inhibitors; format: functional; settings: 30 µM
[2] = biological target: T1, Ubiquitin-activating enzyme e1, putative (Leishmania donovani (strain BPK282A1)) (UniProt E9BSI1); assay: Leishmania donovani Ubiquitin Activating Enzyme (LdE1); format: functional; settings: 30 µM
T1 sequence (whole entry): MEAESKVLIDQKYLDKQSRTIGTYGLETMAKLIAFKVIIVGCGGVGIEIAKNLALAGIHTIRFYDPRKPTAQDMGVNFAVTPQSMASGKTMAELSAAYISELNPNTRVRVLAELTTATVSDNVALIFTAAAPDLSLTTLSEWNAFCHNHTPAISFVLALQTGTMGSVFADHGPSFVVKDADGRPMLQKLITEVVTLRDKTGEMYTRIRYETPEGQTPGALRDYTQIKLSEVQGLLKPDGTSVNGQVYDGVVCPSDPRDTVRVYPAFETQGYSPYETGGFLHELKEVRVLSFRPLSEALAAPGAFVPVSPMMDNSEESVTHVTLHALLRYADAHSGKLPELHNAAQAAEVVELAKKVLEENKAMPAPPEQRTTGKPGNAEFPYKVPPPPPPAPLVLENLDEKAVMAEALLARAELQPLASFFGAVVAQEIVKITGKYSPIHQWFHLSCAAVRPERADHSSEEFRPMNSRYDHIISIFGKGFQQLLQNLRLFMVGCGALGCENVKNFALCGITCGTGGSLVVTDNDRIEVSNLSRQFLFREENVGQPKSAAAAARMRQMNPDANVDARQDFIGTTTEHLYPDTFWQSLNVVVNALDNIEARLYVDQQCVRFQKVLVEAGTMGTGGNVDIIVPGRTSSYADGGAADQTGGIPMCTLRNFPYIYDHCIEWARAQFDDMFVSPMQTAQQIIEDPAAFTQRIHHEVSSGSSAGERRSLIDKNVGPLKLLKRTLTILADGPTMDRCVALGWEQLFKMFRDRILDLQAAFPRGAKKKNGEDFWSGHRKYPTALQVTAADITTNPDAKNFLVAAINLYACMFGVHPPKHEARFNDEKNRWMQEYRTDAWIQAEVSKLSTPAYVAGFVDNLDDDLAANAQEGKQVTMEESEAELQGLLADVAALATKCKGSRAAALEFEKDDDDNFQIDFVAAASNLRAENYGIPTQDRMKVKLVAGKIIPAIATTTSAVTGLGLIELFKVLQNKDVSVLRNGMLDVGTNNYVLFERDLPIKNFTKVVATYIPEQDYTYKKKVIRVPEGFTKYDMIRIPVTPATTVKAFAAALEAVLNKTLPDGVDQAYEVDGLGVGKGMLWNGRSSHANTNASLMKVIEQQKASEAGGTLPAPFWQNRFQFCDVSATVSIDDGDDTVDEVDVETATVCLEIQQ

[3] = biological target: Sialic acid-binding Ig-like lectin 9 (Homo sapiens) (UniProt Q9Y336); assay: Hs-Siglec9 ALPHAscreen SOP 20170721; settings: 10 µM
Trypanosoma cruzi = assay: Trypanosoma cruzi phosphomannomutase and mannose-1-phosphate guanylyltransferase assay; format: functional; settings: 10 µM
[4] = biological target: T2, Arginase-2, mitochondrial (Homo sapiens) (UniProt P78540); assay: in vitro enzyme assay to detect the production of urea directly proportional to the activity of Arginase II; format: functional; settings: 33.3 µM; further: in the data most compounds retested in dose-response had high values
T2 sequence (whole entry): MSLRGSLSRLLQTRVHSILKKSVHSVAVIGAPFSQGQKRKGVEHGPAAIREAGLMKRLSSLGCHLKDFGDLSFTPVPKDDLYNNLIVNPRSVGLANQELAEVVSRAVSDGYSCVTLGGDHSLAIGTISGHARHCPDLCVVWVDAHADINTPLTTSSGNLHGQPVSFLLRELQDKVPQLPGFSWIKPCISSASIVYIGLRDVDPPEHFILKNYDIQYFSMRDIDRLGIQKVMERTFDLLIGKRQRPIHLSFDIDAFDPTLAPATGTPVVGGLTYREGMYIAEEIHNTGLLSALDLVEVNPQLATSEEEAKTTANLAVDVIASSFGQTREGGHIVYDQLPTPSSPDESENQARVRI

[5] = biological target: T3, Proteasome subunit beta (Trypanosoma cruzi) (UniProt O96673); assay: Trypanosoma cruzi proteasome chymotrypsin-like activity (TcProtChymo) assay.; further: in the data most compounds retested in dose-response had high values; format: functional; settings: 9.37 µM
T3 sequence (whole entry): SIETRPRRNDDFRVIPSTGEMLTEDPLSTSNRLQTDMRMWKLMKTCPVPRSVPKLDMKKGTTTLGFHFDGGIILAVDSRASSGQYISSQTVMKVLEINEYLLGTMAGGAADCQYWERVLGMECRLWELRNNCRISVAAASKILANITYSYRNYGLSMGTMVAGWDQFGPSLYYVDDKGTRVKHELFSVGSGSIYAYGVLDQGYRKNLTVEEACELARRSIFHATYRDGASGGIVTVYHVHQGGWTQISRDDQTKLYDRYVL

Homo sapiens = species: Homo sapiens; assay: To identify inhibition of the IFN signalling (Jak-Stat) pathway via expression of an eGFP reporter gene under the control of an IFN-stimulated response element (ISRE) containing MxA promoter.; format: functional; settings: 30 µM
[6] = biological target: T4, Tyrosyl-tRNA synthetase, putative (Trypanosoma cruzi (strain CL Brener)) (UniProt Q4DSP6); assay: Trypanosoma cruzi tyrosyl tRNA synthetase (TcYRS) _High Tyrosine SOP; format: functional; settings: 30 µM; further: in the data most compounds retested in dose-response had high values
T4 sequence (whole entry): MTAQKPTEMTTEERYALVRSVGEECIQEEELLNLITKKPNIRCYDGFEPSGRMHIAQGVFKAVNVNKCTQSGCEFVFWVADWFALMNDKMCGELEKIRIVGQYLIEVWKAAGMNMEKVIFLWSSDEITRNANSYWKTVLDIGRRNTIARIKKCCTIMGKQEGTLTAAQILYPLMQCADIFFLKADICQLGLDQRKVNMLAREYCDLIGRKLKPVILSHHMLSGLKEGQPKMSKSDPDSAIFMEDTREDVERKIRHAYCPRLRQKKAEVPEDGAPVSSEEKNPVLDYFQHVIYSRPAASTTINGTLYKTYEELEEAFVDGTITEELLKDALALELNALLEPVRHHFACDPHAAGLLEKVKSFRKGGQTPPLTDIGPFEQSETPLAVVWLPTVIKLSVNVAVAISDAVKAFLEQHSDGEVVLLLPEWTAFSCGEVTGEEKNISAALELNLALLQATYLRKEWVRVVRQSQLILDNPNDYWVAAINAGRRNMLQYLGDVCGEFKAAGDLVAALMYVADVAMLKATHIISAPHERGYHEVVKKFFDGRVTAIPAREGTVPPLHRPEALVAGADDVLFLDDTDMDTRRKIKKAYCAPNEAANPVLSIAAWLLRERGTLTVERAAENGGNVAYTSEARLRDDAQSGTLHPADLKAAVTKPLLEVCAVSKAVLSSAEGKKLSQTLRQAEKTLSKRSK

[7] = biological target: T4, Tyrosyl-tRNA synthetase, putative (Trypanosoma cruzi (strain CL Brener)); assay: Trypanosoma cruzi tyrosyl tRNA synthetase (TcYRS) SOP; format: functional; settings: 30 µM
[8] = biological target: Chromo domain-containing protein 1 (Saccharomyces cerevisiae (strain ATCC 204508 / S288c) (Baker's yeast)) (UniProt P32657); assay: ScCHD-1 Enzyme Inhibition Assay; format: functional; settings: 30 µM; further: in the data most compounds retested in dose-response had high values
Sequence of Chromo domain-containing protein 1 (Saccharomyces cerevisiae (strain ATCC 204508 / S288c) (Baker's yeast)) (P32657 whole entry, the tested form may be a part): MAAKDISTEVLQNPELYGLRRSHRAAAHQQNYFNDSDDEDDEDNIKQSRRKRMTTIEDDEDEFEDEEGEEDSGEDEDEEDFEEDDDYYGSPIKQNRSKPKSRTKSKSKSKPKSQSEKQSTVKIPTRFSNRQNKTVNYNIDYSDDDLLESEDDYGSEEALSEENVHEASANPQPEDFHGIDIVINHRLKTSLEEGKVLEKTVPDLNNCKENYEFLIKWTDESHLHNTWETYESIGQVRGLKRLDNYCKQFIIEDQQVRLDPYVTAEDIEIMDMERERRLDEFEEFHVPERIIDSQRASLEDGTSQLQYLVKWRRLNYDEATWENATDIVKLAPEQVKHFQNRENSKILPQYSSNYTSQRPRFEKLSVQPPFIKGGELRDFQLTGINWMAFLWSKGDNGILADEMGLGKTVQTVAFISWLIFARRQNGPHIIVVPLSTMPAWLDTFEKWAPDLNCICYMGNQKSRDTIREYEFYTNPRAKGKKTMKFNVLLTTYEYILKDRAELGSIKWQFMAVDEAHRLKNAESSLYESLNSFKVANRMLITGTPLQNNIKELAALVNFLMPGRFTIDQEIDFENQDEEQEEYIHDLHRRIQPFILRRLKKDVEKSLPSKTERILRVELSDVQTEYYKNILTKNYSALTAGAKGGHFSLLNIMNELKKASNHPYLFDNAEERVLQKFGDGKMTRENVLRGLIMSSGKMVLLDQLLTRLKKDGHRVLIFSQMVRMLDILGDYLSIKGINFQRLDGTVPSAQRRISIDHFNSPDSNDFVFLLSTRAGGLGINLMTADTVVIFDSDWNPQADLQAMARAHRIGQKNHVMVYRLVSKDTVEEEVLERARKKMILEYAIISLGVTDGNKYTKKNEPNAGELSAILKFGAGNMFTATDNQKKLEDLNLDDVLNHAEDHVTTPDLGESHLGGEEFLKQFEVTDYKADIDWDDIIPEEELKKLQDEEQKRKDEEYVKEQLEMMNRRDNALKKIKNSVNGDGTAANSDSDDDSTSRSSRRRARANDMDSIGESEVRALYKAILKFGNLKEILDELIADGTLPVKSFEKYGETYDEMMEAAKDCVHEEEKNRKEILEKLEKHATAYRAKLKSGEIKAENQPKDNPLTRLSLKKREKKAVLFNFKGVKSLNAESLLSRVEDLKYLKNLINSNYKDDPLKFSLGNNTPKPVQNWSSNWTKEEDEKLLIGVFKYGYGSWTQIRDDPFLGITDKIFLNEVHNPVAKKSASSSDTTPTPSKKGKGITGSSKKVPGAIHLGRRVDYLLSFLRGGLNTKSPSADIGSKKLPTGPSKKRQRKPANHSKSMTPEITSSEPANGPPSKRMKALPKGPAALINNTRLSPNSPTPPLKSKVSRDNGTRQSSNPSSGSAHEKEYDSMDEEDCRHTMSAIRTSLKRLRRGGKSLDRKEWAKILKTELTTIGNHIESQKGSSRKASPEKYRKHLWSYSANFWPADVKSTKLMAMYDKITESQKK

Sequence of Protein translocase subunit SecA (Escherichia coli (strain K12)) (P10408 whole entry): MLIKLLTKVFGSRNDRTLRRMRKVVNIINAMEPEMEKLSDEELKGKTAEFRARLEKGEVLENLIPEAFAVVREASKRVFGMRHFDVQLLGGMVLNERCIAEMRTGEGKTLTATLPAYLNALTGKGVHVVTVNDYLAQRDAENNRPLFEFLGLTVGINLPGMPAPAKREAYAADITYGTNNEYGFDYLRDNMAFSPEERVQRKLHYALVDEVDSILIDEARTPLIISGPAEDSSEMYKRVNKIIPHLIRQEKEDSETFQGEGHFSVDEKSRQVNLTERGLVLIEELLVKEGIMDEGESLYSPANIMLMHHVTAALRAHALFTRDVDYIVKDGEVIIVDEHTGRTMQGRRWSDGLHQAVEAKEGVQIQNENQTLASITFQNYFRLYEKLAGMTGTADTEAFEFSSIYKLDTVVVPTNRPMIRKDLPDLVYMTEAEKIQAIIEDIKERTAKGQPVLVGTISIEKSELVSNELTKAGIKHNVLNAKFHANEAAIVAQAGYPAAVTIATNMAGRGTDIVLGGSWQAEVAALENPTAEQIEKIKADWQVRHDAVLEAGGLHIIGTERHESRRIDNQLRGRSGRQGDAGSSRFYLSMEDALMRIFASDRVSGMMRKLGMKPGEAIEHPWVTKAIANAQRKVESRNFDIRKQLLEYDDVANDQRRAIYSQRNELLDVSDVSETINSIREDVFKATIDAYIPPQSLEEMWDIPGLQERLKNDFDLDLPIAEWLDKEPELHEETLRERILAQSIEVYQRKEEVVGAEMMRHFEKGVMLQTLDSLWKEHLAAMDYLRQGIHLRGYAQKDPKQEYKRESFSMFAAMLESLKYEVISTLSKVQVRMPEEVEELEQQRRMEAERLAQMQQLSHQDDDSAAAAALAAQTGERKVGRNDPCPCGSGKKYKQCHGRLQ
Sequence of Sialic acid-binding Ig-like lectin 9 (Homo sapiens) (Q9Y336 whole entry): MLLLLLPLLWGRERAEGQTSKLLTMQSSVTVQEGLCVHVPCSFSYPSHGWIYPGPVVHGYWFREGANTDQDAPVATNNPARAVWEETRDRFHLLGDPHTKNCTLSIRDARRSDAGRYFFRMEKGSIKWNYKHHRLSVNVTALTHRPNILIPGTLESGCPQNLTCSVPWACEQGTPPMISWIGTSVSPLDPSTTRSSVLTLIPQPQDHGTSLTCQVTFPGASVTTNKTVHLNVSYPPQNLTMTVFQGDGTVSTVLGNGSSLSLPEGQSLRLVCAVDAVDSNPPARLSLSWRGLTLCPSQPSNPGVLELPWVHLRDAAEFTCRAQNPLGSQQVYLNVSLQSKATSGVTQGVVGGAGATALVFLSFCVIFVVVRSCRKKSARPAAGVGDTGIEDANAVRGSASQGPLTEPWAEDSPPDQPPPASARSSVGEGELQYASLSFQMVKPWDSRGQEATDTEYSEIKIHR

Row | Structure (SMILES) | Percent Effect [1] | Percent Effect [2] | Percent Effect [3] | Percent Effect (Trypanosoma cruzi) | Percent Effect [4] | Percent Effect [5] | Percent Effect (Homo sapiens) | Percent Effect [6] | Percent Effect [7] | Percent Effect [8]
1 | Cc1c(F)cccc1CN1CCn2nc(CNC(=O)N(C)C)cc2C1 | -5.26% | 10.8% | 14.7% | 9.21% | 28.3% | 8.05% | 4.47% | 5.85% | 17.1% | -7.8%
2 | Cc1nc(C)n(CC2CN(CCCOc3ccccc3C)CCO2)n1 (stereo not given) | -2.1% | -2.67% | -2.65% | 1.61% | 2.66% | 0.763% | 7.57% | -0.526% | -7.69% | -5.97%
3 | O=C(NCCNC(=O)c1scnc1Cl)c1ccccc1 | -3.41% | 16% | 3.33% | 2.01% | -0.887% | 14.2% | 9.89% | 7.89% | 17.9% | -5%
4 | CC(C)n1ccnc1C1CCN(C(=O)c2ccccc2)CC1 | -5.35% | 16.2% | 13.1% | 9.8% | 11.5% | 14% | 14.4% | 10.1% | 19.5% | -5%
5 | Cc1[nH]ccc1C(=O)N1CCCC(c2nccn2Cc2cscn2)C1 (stereo not given) | -7.46% | -5.41% | 27.9% | 9.99% | 57% | 15.2% | 8.11% | 7.98% | 17.1% | -3.33%
6 | COC1CC2(CCN(Cc3ccc4c(c3)OCO4)CC2)C1 | -2.7% | 24.7% | -4% | -2.63% | 1.83% | 10% | -11.4% | 6.76% | 12.5% | -8.26%
7 | CC(=O)NC1CCCN(C(=O)NCc2cccnc2N(C)C)C1 (stereo not given) | -1.76% | 16% | 3.66% | 0.402% | 6.65% | 11.4% | 11.5% | 8.95% | 15.4% | -11.3%
8 | CN1CCN(c2cc(CNC(=O)c3ccc(=O)[nH]n3)ccn2)CC1 | -0.863% | 12.8% | -10.3% | -2.16% | 9.43% | 9.81% | 23.3% | 6.22% | 18.1% | -2.33%
9 | CCc1nc(C2CCCN2CCCS(=O)(=O)c2ccccc2)no1 (stereo not given) | -2.94% | 15.4% | -14.9% | 2.16% | 0.41% | 13.1% | 6.1% | 4.31% | 22.9% | -3.94%
10 | CCOC(=O)CN1CCC2(CC1)CC(=O)c1ccc(OC)cc1O2 | -2.51% | 27.3% | 8.34% | 4.13% | -4.11% | 19.1% | 7.83% | 1.93% | 15% | -11%
11 | CC(Cn1cccn1)NC(=O)N1CCN(Cc2cccnc2)CC1 (stereo not given) | -6.34% | 7.79% | 1.46% | 1.87% | -1.02% | 11.2% | -5.12% | 5.88% | 23.5% | -16.2%
12 | Cc1ccc(NC(=O)C2CSCN2C(=O)c2cnccn2)c(C)c1 (stereo not given) | -4.93% | 7.69% | -2.1% | -4.6% | 6.15% | 1.11% | 26.2% | 3.35% | 10.8% | -1.89%
13 | Cc1cccnc1CN(C)CC1(O)CCCN(CC2CCCCC2)C1=O (stereo not given) | -5.13% | -2.7% | 19.5% | 6.69% | 5.94% | 9.76% | 23% | 13.3% | 17.1% | -2.65%
14 | CN(Cc1noc(C2CC2)n1)C1CCN(Cc2nnc(C3CC3)o2)C1 (stereo not given) | 4.16% | 15.6% | -1.39% | -6.16% | 1.02% | 17.4% | 20.4% | 6.86% | 16.5% | -8.04%
15 | Cc1cc(CN(C)C(=O)c2ccc(F)cc2Br)no1 | -3.65% | 10.3% | -16.2% | -5.35% | -1.23% | 15.3% | 28.1% | 3.35% | 10.8% | -3.45%
16 | Cc1cc(N2CCC(Cc3ccccc3)CC2)nc(-c2ccncc2)n1 | -1.61% | -15.6% | 11% | 14.4% | -6.76% | -5.44% | -2.83% | 18.6% | 7.06% | 4.27%
17 | CC(O)CN1CCC(CNCc2ccccc2OC(F)(F)F)CC1 (stereo not given) | -4.07% | 10.3% | -7.91% | 7.98% | -1.64% | 9.81% | 2.5% | 0.478% | 10.8% | -0.0569%
18 | CS(=O)(=O)NCC1CCCN(C(=O)c2cc3ccccc3o2)C1 (stereo not given) | -0.17% | 28.6% | 3.25% | 3.36% | -9.22% | 15.1% | 11.5% | 5.88% | 23.5% | -10.2%
19 | Cc1nn(-c2ccccc2)cc1C(=O)N1CCCN2CCCC2C1 (stereo not given) | -4.61% | 10.7% | 5.72% | -0.201% | 0.887% | 7.21% | 3.25% | 7.89% | 12.8% | -14.7%

From ChEMBL document CHEMBL3988442, “University of Dundee, Small-Polar-MMV Screening Library” (2021)
